From PubChem
VP16 counter: Gal4-VP16 reporter inhibition counter-screen | Drosophila S2 Gal4-VP16 UAS-luciferase, luminescence, 20 h | Potency, µM (doses to about 53.6 µM), inactives show at the top dose activity, negative = inhibition, actives largely listed as inhibitors | 310,000 compounds, 3.5% hits;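 also: Gal4-VP16 expression switched on by copper sulfate through the metallothionein promoter; % is scaled to controls: 0 for no effect and ±100 for the full control effect; nearly all actives have a fitted effect of over 50% in size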
GLP-1R agonist: agonists of human GLP-1 receptor; HEK293 GLP-1R CRE-luciferase, luminescence, 4-6 h; cells express a hypersensitive GLP-1R form; 380,000 compounds, 0.007% hits; P43220; AID 624172; Potency, µM (doses to about 45.6 µM), for inactives: top-dose activation, hits mostly activators; also: % of control where 0% means no effect
HEK293 tox: cytotoxicity in counter-screen for GLP-1R inverse agonists | 410,000 compounds, 0.13% hits | HEK293 cAMP-luciferase reporter cells, luminescence, 24 h | Potency, µM (doses to about 38.3 µM), without a hit: at the top dose activity change, negative = inhibition, usual class: inhibitors;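 also: loss of luciferase light is scored as toxicity; % is scaled to controls: 0 for no effect and ±100 for the full control effect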
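Quantitative HTS format, 1536 wells, 200 cells/uL seeded. Compounds: 23 nL, 24 h, 37 °C. Detection: luciferase reagent, luminescence at 12 min RT; decreased signal taken as cytotoxic.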
GLP-1R inv ag: GLP-1 receptor (human) inverse agonism | P43220 | HEK293 GLP-1R CRE-luciferase, luminescence, 24 h; GLP-1R form is constitutively active | Potency, µM (doses to about 38.3 µM), for the others: at the highest dose activity change, negative = inhibition, usual class: inhibitors | 410,000 compounds, 1.6% hits | AID 624417; also: % is scaled to controls: 0 for no effect and ±100 for the full control effect; nearly all actives have a fitted effect of over 55% in size
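Cells are plated, allowed 12 hours at 37 deg C, then treated with compounds for 24 hr before luciferase detection reagent is added and luminescence is read after 12 min at room temperature. The HEK293 line carries constitutively active GLP-1R with a cAMP-responsive reporter.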
RORg inh: blocks mouse ROR gamma transcriptional activity. Potency, µM (highest dose often 53.6 µM), inactives show at the highest dose activity change, negative = inhibition, hits mostly inhibitors. P51450. 310,000 compounds, 5.4% hits. Drosophila S2 Gal4-RORgamma UAS-luciferase reporter, 20 h; also: % is scaled to controls: 0 for no effect and ±100 for the full control effect; nearly all actives have a fitted effect of over 60% in size
Target sequence (P51450 whole entry, looked up, the tested form may be a part): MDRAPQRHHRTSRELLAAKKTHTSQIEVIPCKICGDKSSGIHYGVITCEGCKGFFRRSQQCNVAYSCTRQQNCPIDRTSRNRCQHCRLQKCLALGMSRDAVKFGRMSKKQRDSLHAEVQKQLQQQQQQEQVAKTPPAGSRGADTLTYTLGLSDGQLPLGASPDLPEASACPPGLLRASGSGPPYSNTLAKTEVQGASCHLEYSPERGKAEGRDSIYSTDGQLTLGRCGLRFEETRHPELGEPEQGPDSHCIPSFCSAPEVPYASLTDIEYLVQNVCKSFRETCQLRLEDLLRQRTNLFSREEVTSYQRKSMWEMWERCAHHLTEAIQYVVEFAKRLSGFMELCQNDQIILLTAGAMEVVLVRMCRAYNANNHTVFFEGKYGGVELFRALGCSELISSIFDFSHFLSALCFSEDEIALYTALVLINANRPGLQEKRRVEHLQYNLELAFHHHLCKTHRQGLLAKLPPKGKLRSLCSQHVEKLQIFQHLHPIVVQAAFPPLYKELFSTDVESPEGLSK
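Luminescence from a UAS-regulated Photinus luciferase reporter in stably transfected Drosophila Schneider cells is measured; decreased signal marks ROR gamma inhibition. Fusion expression is induced by 700 uM copper sulfate for 20 hr.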
Active calls of the source: *; ? = inconclusive; / = not tested or not shown; [ ] = remark or other dose. This is a sample that favours compounds with a hit; in the whole collection about 5.9% have one here. Calls follow the shape of the dose curve; as a rule, active = well fitted curve in the direction sought with a large enough effect; inconclusive = small, poorly fitted or top-dose-only effect, or another doubt; inactive = no such curve, though single readings can be large; an effect the other way counts as inactive or inconclusive. Potency is read from the fitted curve at half-maximal effect.

SMILES	VP16 counter	GLP-1R agonist	HEK293 tox	GLP-1R inv ag	RORg inh
CCc1nnc(NC(=O)c2ccc(OC)cc2)s1	-22%[10 µM]	-9%	0%[0.307 µM]	17%[0.307 µM]	7.9µM*
O=C(CCC(=O)NNC(=S)Nc1ccccc1)NCc1ccccc1	?	1%	-7%	0%	10µM*
Cc1ccc(C(C)C)cc1S(=O)(=O)NC1CC(C)(C)NC(C)(C)C1	-6%	4%	-15%	8.9µM*	?
Cc1c(C(=O)Oc2cccc3cccnc23)cccc1[N+](=O)[O-]	3.2µM*	-1%	?	-83%	2.8µM*
CN(Cc1ccccc1C#N)S(=O)(=O)c1cccs1	-14%	8%	2%	11%	10%
C[C@H](N=C(NC#N)Nc1ccncc1)C(C)(C)C	-3%	/	/	/	-21%
Cc1ccc(Cl)cc1N1CCN(C(=O)c2ccc3c(c2)N(Cc2ccccc2)CCS3)CC1	/	/	-14%	19%	/
COc1ccc(NC(=O)CCS(=O)(=O)c2ccc3nc(C)sc3c2)cc1Cl	/	/	-6%	-9%	/
CCc1ccc(-c2nc(CSCC(=O)NCc3ccccc3OC)c(C)o2)cc1	/	/	1%	-16%	/
CCCn1c(=N)n(CC(=O)OCC)c2ccccc21	-7%	-7%	0%	6%	-12%
COc1ccc(CC(=O)NCC2CCCN(Cc3ccc(OC(F)(F)F)cc3)C2)cc1 (stereo unspecified)	-20%	21%	-1%	10µM*	33%
Cc1ccc(-n2nnc(-c3nccs3)n2)cc1	5.6µM*	-8%	9%	2.8µM*	4µM*
O=C(N/N=C\c1cc(Cl)ccc1O)c1ccc(S(=O)(=O)N2CCCCC2)cc1	3.5µM*	-20%	3%	?	5µM*
O=C(NC(=S)N1CCOCC1)C12CC3CCC(CC(C3)C1)C2	6.3µM*	-2%	-16%	-2%	4.5µM*
CCc1cccc(CC)c1-n1c(-c2cccnc2)n[nH]c1=S	16µM*	-1%	-3%	-8%	3.5µM*
CC[C@H]1[C@@H]2C=C[C@@H]3[C@H]4C/C=C\C(=O)NCCC[C@@H]5NC(=O)C(=C5O)C(=O)CC[C@@H]4C[C@@H]3[C@H]2C[C@H]1C	-2%	/	/	/	2.2µM*
Cc1nc2cnc(Oc3cccc(Cl)c3)nc2n(C[C@H]2CCCO2)c1=O	-6%	/	/	/	?
CN(c1nc2ccccc2nc1Cl)S(=O)(=O)c1ccccc1	?	13%	-7%	10µM*	25%
Cc1ccc(S(=O)(=O)Nc2cc(C)cn(Cc3ccc(F)cc3)c2=O)cc1	18µM*	1%	?	?	?
COc1ccc(-c2cn[nH]c2-c2ccc(OCc3ccc([N+](=O)[O-])cc3)cc2O)cc1OC	?	9%	-14%	-29%	?
c1ccc(CN2CCN(C3=Nc4cccc5cccc3c45)CC2)cc1	-24%	0%	?	?	?
Cc1cccc2cc(CN(CCCO)C(=O)Nc3ccc(Cl)cc3)c(=O)[nH]c12	-6%	-3%	-16%	?	32%
Cc1nn(CCc2n[nH]c(=S)n2C)c(C)c1Br	11%	-6%	10%	2%	-26%
CCN1C(=O)C(Cc2nc3ccccc3c(=O)n2-c2ccc(OC)cc2)c2cc(C)ccc21 (stereo unspecified)	/	/	2%	4%	/
CCOC(=O)c1sc(NC(=O)CCN2CCN(C)CC2)c(C(=O)OCC)c1C	?	14%	3%	11%	?
SMILES	VP16 counter	GLP-1R agonist	HEK293 tox	GLP-1R inv ag	RORg inh
CSc1ccc(CN(C)C(=O)C(c2ccccc2)c2ccccc2)cc1	6%	21%	-28%	10µM*	18%
Cc1nnc(SC(C)C(=O)Nc2ccc(Cl)cn2)n1Cc1ccccc1 (stereo unspecified)	-1%	-2%	4%	-111%	9%
Cc1cc2c(n1-c1ccc(C(=O)NCc3ccccc3Cl)cc1)CCCC2	/	/	-6%	5%	/
CC(C)c1nn2c(=O)cc(COC(=O)C3CCCCC3)nc2s1	/	/	6%	11%	/
C=C(C)C(O)/C=C/c1ccc(Br)cc1 (stereo unspecified)	?	/	/	/	-31%
O=C(Cn1c(=O)nc(-c2ccccc2)c2ccccc21)NCCCc1ccccc1	/	-1%	-5%	-12%	/
COc1ccc([C@]23Cc4cc(OC)c(OC)cc4C(O2)c2c(cc(C)oc2=O)O3)cc1	0%[10 µM]	/	/	/	1%[10 µM]
COc1ccc(/C=N/NC(=O)c2ccn[nH]2)cc1COc1ccc(F)cc1	-7%	0%	-26%	?	19%
CCCCC(=O)N1CCc2cc(OC)c(OC)cc2C1COc1ccc(OC)cc1 (stereo unspecified)	/	29%	1%	-14%	/
COc1cc(OC)cc(C(=O)Nc2ccc3nc(N4CCC(C)CC4)cc(C)c3c2)c1	/	-2%	-17%	?	/
O=C(COc1ccccc1)N/N=C/c1ccc([N+](=O)[O-])o1	16µM*	-5%	-19%	7%	10µM*
COc1cc(OC)cc(C(=O)Nc2nc(CC(=O)NCc3ccc(F)cc3)cs2)c1	/	1%	?	7.1µM*	/
Cc1ccc2nsnc2c1S(=O)(=O)Nc1cccc2cccnc12	0.63µM*	/	/	/	1.1µM*
O=C(CCl)Nc1cc(-c2ccccc2)nn1-c1ccccc1	?	-23%	?	?	14µM*
Nc1c(-c2ccccc2)cnc2cc(-c3ccccc3)nn12	?	0%	1%	10%	2.8µM*
N#C/C(=C(/N)Sc1ccc(N)cc1)c1ccccc1C(F)(F)F	?	/	/	/	41%
COc1ccccc1N1CCN(S(=O)(=O)c2cc(C(=O)Nc3ccc(Oc4ccccc4)cc3)ccc2F)CC1	/	/	2%	?	/
Cc1cccc(C)c1-n1c(C)cc(/C=N/NC(N)=S)c1C	0.79µM*	-7%	?	11µM*	0.89µM*
Cc1nc2ccccn2c1C(=O)N/N=C/c1ccccc1	-4%	-4%	11%	-1%	1%
Fc1ccccc1/C=N/Nc1nc(-c2ccccn2)nc2ccccc12	0.5µM*	/	/	/	0.25µM*
CN(C)CCCNc1nc2sc3c(c2c(=O)n1CCc1ccccc1)CCCCC3	-10%	6%	?	3.2µM*	-31%
O=C(NNC(=O)c1cc2cc(Br)ccc2oc1=O)c1ccc(O)cc1O	?	0%	0%	11%	10µM*
CC1CCN(S(=O)(=O)c2ccc3c(ccn3CC(=O)NCc3ccc(N(C)C)cc3)c2)CC1	/	/	7%	12%	/
CC(C)(C)OC(=O)[C@H](Cc1ccccc1)NC(=O)c1nc[nH]c1C(=O)NCc1ccccc1	16µM*	7%	0%	?	11µM*
Cc1ccc(C(=O)N(Cc2nc3ccccc3c(=O)[nH]2)C2CCCC2)cc1	7.1µM*	-10%	-22%	?	-25%
